According to PubChem BioAssay:
A number with no mark means an inactive call. How the calls were made is not given here.

tested on: Aerobactin synthetase IucA (Klebsiella pneumoniae, hypervirulent); experiment: biochemical IucA inhibition screen of LOPAC library by absorbance (AID 1346212); settings: IucA enzyme assay, absorbance (OD) readout; stronger effect = lower value;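 tested at 8 µM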;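 further: 100% = no compound wells and 0% = no enzyme wells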

Row | SMILES | remaining activity [%]
1 | CN1CC(O)C(O)C(O)C1CO (centres undefined) | 105
2 | CN=C(NC#N)Nc1ccc(C2=NNC(=O)CC2C)cc1 (centres undefined) | 104
3 | OC[C@H]1O[C@@H](n2cnc3c(NC4CCCCC4)ncnc32)[C@H](O)[C@@H]1O | 93.2
4 | NC(N)=N/N=C/c1c(Cl)cccc1Cl | 87.5
5 | C=C1C(=O)O[C@@H]2[C@H]3O[C@]3(C)CC/C=C(\C)CC[C@@H]12 | 119
6 | C#CC(N)CCC(=O)O (centres undefined) | 122
7 | COc1cc(CC(=O)O)ccc1O | 83.1
8 | NC(=Nc1ccccc1)NC(=O)c1nc(Cl)c(N)nc1N | 105
9 | O=c1[nH]c2cc([N+](=O)[O-])c([N+](=O)[O-])cc2[nH]c1=O | 101
10 | CC(C)N(CCC(=O)c1ccc2ccccc2c1)Cc1ccccc1 | 112
11 | CC(=O)Oc1cc(C(C)C)c(OCCN(C)C)cc1C | 118
12 | CCCCCCCCCCCCCCCC(=O)NCCO | 118
13 | C/C=C1\C(=O)C[C@H]2[C@@H]3CCC4=CC(=O)CC[C@]4(C)[C@H]3CC[C@]12C | 101
14 | CC(C)NC[C@H](O)COc1cccc2[nH]ccc12 | 116
15 | CCCCC/C=C\C[C@@H](O)/C=C/c1cccc(C[C@@H](O)CCCCO)n1 | 92.2
16 | O=C(Nc1nc2ccccc2n1CCN1CCOCC1)c1cccc([N+](=O)[O-])c1 | 120
17 | CN1CCN(CC/C=C2/c3ccccc3Sc3ccc(S(=O)(=O)N(C)C)cc32)CC1 | 99.4
18 | Cc1nc2sccn2c(=O)c1CCN1CCC(=C(c2ccccc2)c2ccc(F)cc2)CC1 | 123
19 | COc1ccc(CCNC[C@@H](O)c2ccc(O)cc2)cc1OC | 91.4
20 | Cc1cccc(/C=C/c2ccccc2)n1 | 81

Row | SMILES | remaining activity [%]
21 | O=C(OCCN1CCCCC1)c1c[nH]c2ccccc12 | 102
22 | C=CCn1c(=O)c2c(nc(-c3ccc(S(=O)(=O)O)cc3)n2C)n(C)c1=O | 128
23 | NC(=NCc1ccc(Cl)c(Cl)c1)NC(=O)c1nc(Cl)c(N)nc1N | 105
24 | Cc1cc(C)c(/C=C2\C(=O)Nc3ccccc32)[nH]1 | 118
25 | O=C(O)C1=CCNCC1 | 95.2
26 | N=C(N)SCCc1cccc(CCSC(=N)N)c1 | 110
27 | CN1CCc2cc(Cl)c(O)cc2[C@@H](c2ccccc2)C1 | 102
28 | COc1ccc2c(c1)c(CC(=O)O)c(C)n2C(=O)c1ccccc1 | 111
29 | Cc1cnc(C(=O)NCCc2ccc(S(=O)(=O)NC(=O)NC3CCCCC3)cc2)cn1 | 81
30 | O=C(O)Cc1ccc(O)c(O)c1 | 107
31 | CC(=O)C(C)=O | 97
32 | O=C(c1ccc2c(c1)OCCO2)N1CCCCC1 | 87.4
33 | COc1ccccc1N1CCN(CCCCN2C(=O)c3ccccc3C2=O)CC1 | 113
34 | COc1cc([C@@H]2c3cc4c(cc3[C@@H](O[C@@H]3O[C@@H]5CO[C@@H](C)O[C@H]5[C@H](O)[C@H]3O)[C@H]3COC(=O)[C@H]23)OCO4)cc(OC)c1O | 127
35 | Cc1cc(NC(=O)Nc2ccc3c(ccn3C)c2)sn1 | 122
36 | CCCOC(=O)c1c(-c2ccccc2)nc(CC)c(C(=O)SCC)c1CCC | 106
37 | CC1(C)CCC2=C(O1)c1ccccc1C(=O)C2=O | 113
38 | NC1C=CC=C(C(=O)O)C1 (centres undefined) | 125
39 | NCCC1CCCC(CCN)N1 (centres undefined) | 115
